Data from PubChem BioAssay (Tox21).
Records with an inconclusive call do not appear. Calls of active or inactive are those of the source. Unless noted, calls come from the whole dose curve.

Tests used:
[1] = Nuclear factor erythroid 2-related factor 2/antioxidant responsive element (Nrf2/ARE) small molecule agonists: luciferase reporter gene qHTS assay in human keratinocytes (AID 1919969); note: nearly all actives have a fitted effect of over 35% in size
[2] = target: Gonadotropin-releasing hormone receptor (Homo sapiens) (UniProt P30968); assay: Human gonadotropin-releasing hormone receptor (GnRHR) small molecule agonists, calcium flux assay in GnRHR-HEK293 cells (AID 1920063); note: nearly all actives have a fitted effect of over 35% in size
Procedure, shortened: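 Fluorescence kinetics (480 nm excitation, 540 nm emission; 3 min, 1 s steps) report calcium mobilisation in human GnRHR-HEK293 cells in agonist mode. Dye incubation: 1 h, 37 C.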

[3] = G protein-coupled receptor (GPCR) small molecule agonists, calcium flux assay: HEK293 wild type cell line counter screen (AID 1920065)
Procedure, shortened: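 Readout: fluorescence at 480 nm excitation/540 nm emission, sampled at 1 s intervals for 3 min. Cells had been cultured 18 h, then dye-loaded 1 h at 37 C before compound or ATP addition.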

[4] = p53 small molecule agonists, cell-based qHTS assay with human liver microsomes (AID 1963577)
Procedure, shortened: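 Cells carrying a p53-responsive bla reporter were rested 5 h (37 C, 5% CO2) before compound transfer. Human liver microsomes plus NADPH, 0.5 mg/mL final apiece, supplied metabolism during the 16 h 37 C exposure.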

[5] = p53 small molecule agonists, cell-based qHTS assay with human liver microsomes: qHTS cell viability counter screen (AID 1963579); note: nearly all actives have a fitted effect of over 45% in size
Procedure, shortened: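 Seed p53RE-bla cells at 4,000 per well; incubate 5 h at 37 C; add compound, human liver microsomes and NADPH; incubate 16 h at 37 C; add CellTiter-Glo; after 30 min at room temperature, read luminescence.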

[6] = p53 small molecule agonists, cell-based qHTS assay with rat liver microsomes: qHTS cell viability counter screen (AID 1963580); note: nearly all actives have a fitted effect of over 45% in size
Procedure, shortened: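 HCT-116 p53RE-bla, 4,000 cells/well, 5 h pre-incubation; cpd + rat liver microsomes 0.5 mg/mL + NADPH 0.5 mg/mL (final); 16 h, 37 C; CellTiter-Glo, 30 min RT; luminescence.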

[7] = p53 small molecule agonists, cell-based qHTS assay: qHTS cell viability counter screen (AID 1963581); note: nearly all actives have a fitted effect of over 45% in size
Procedure, shortened: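 In the same plates used for the p53 bla reporter, HCT-116 cells given compounds for 16 h at 37 C received CellTiter-Glo; luminescence was recorded 30 min later at room temperature.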

[8] = p53 small molecule agonists, cell-based qHTS assay (AID 1963582; active = well fitted activation curve with a large enough effect in the signal ratio in the repeat runs, not every such curve was filed as active; the % refers to the signal ratio)
Procedure, shortened: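 Compounds are pin-transferred in DMSO onto p53RE-bla cells and incubated 16 h at 37 C. The B/G FRET beta-lactamase substrate is then applied for 2 h at RT and fluorescence recorded.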

[9] = target: 5-hydroxytryptamine receptor 2A (Homo sapiens) (UniProt P28223); assay: 5-hydroxytryptamine receptor 2A (HTR2A) small molecule antagonists, cell-based qHTS assay (AID 1963586); note: nearly all actives have a fitted effect of over 45% in size
Procedure, shortened: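 Antagonist-mode intracellular calcium assay: DOI (4 nM) added after 5 min compound pre-incubation at room temperature to dye-loaded HTR2A-CHO cells. Fluorescence followed for 3 min, sampled every second.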

[10] = target: 5-hydroxytryptamine receptor 2A (Homo sapiens) (UniProt P28223); assay: 5-hydroxytryptamine receptor 2A (HTR2A) small molecule agonists, cell-based qHTS assay (AID 1963587); note: nearly all actives have a fitted effect of over 30% in size
Procedure, shortened: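 Kinetic calcium-flux fluorescence (2 min, 1 sec intervals) after compound addition in agonist mode. HTR2A-CHO cells were cultured 18 h, then dye-loaded 1 h at 37 C.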

[11] = target: Muscarinic acetylcholine receptor M1 (Homo sapiens) (UniProt P11229); assay: Cholinergic receptor muscarinic 1 (CHRM1) small molecule antagonists, cell-based qHTS assay (AID 1963588); note: nearly all actives have a fitted effect of over 40% in size
Procedure, shortened: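 CHRM1-CHO calcium-flux assay, antagonist mode. Cells were seeded 18 h, dye-loaded 1 h at 37 C and given compound for 5 min at RT, then acetylcholine was added at 50nM. FDSS fluorescence was read 3 min; 15 concentrations, three runs.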

[12] = cAMP Responsive Elements (CRE) small molecule agonists, cell-based qHTS assay (AID 1963590)
Procedure, shortened: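 Cell line: CRE-bla HEK 293T; medium DMEM/10% dialyzed FBS/0.1 mM NEAA/1 mM pyruvate/25 mM HEPES; 3 h compound exposure; beta-lactamase FRET readout after 2 h substrate loading at RT.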

[13] = cAMP Responsive Elements (CRE) small molecule antagonists, cell-based qHTS assay (AID 1963591; active = well fitted inhibition curve with a large enough effect in the signal ratio in the repeat runs, not every such curve was filed as active; the % refers to the signal ratio)
Procedure, shortened: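 Inhibition of NKH477-driven (0.25 uM final) CRE-beta-lactamase signal in HEK293T cells, 3 h compound exposure at 37 °C, detected by FRET substrate fluorescence.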

[14] = target: Beta-2 adrenergic receptor (Homo sapiens) (UniProt P07550); assay: Adrenergic beta2 receptor (ADRB2) small molecule antagonists, cell-based qHTS assay (AID 1963592); note: series mostly up to about 92 µM; nearly all actives have a fitted effect of over 50% in size
Procedure, shortened: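 Cells (CHO, stable ADRB2 overexpression) incubated 18-20hr at 37C; compounds added from DMSO; agonist mix (1nM isoproterenol, 100uM IBMX, 25uM Ro-20-1724) added; 0.5hr RT; d2-cAMP and anti-cAMP-cryptate added; 1hr RT; 665/615 nm read.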

[15] = target: D(2) dopamine receptor (Homo sapiens) (UniProt P14416); assay: Dopamine D2 receptor (DRD2) small molecule agonists, cell-based qHTS assay (AID 1963594); note: nearly all actives have a fitted effect of over 35% in size
Procedure, shortened: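 cAMP accumulation in DRD2-HEK293 cells measured by HTRF after 1 h detection; compounds added 10 min before NKH477 (200nM […]) forskolin-analogue stimulation, 30 min at room temperature, with Ro20-1724 present at 0.1 mM final.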

[16] = target: D(2) dopamine receptor (Homo sapiens) (UniProt P14416); assay: Dopamine D2 receptor (DRD2) small molecule antagonists, cell-based qHTS assay (AID 1963595; active = well fitted inhibition curve with a large enough effect in the signal ratio in the repeat runs, with a control signal flat; the % refers to the signal ratio)
Procedure, shortened: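 Cells were plated and grown for 24 h at 37 °C. Ro20-1724 (0.1 mM final) went in first, then compound for 10 min. NKH477 (200 nM) with quinpirole (12 nM) followed for 30 min at RT, then HTRF detection reagents for 1 h.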

[17] = p53 small molecule agonists, cell-based qHTS assay with rat liver microsomes (AID 1963578)
Procedure, shortened: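 Fluorescence from a beta-lactamase reporter under a p53 response element was measured after cells had been incubated 16 h at 37 C with test compound and rat liver microsomes plus NADPH (0.5 mg/mL final each).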

[18] = target: Muscarinic acetylcholine receptor M1 (Homo sapiens) (UniProt P11229); assay: Cholinergic receptor muscarinic 1 (CHRM1) small molecule agonists, cell-based qHTS assay (AID 1963589); note: nearly all actives have a fitted effect of over 35% in size
Procedure, shortened: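 Each compound was tested at 15 concentrations across three independent runs on dye-loaded CHO cells stably expressing human CHRM1, reading intracellular calcium fluorescence kinetically at 1 sec intervals.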

[19] = target: KiSS-1 receptor (Homo sapiens) (UniProt Q969F8); assay: Human kisspeptin (KISS1R) small molecule agonists, calcium flux assay in KISS1R-HEK293 cells (AID 1920064; active = well fitted activation curve with a large enough effect in the repeat runs)
Procedure, shortened: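 Measures KISS1R agonism through calcium-sensitive dye fluorescence in stably transfected HEK293 cells, read for 3 min after pin-tool compound delivery; 15-point titrations in triplicate.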

[20] = target: Beta-2 adrenergic receptor (Homo sapiens) (UniProt P07550); assay: Adrenergic beta2 receptor (ADRB2) small molecule agonists, cell-based qHTS assay (AID 1963593);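 note: CHO cells stably overexpressing human ADRB2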
Procedure, shortened: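 CHO cells stably over-expressing ADRB2 were plated overnight at 37C, then dosed with compounds plus a stimulation mix containing 100uM IBMX and 25uM Ro-20-1724 for 0.5hr at room temperature. cAMP was measured by HTRF competition, 1hr.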
% is set by controls: 0 for no effect and ±100 for the full control effect.

Chain of Beta-2 adrenergic receptor (Homo sapiens) (P07550 whole entry, looked up): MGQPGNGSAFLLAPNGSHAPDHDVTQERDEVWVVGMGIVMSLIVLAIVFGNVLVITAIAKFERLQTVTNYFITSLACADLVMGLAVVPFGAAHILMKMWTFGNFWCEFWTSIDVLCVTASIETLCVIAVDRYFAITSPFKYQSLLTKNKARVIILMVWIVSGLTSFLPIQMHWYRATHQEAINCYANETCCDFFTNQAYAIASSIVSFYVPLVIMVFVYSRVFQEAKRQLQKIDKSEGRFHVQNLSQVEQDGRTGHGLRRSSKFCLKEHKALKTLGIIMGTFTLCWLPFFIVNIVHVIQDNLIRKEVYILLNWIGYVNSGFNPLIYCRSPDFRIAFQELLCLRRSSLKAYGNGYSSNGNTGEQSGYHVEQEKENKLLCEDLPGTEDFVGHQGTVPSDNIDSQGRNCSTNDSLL
Chain of 5-hydroxytryptamine receptor 2A (Homo sapiens) (P28223 whole entry, looked up): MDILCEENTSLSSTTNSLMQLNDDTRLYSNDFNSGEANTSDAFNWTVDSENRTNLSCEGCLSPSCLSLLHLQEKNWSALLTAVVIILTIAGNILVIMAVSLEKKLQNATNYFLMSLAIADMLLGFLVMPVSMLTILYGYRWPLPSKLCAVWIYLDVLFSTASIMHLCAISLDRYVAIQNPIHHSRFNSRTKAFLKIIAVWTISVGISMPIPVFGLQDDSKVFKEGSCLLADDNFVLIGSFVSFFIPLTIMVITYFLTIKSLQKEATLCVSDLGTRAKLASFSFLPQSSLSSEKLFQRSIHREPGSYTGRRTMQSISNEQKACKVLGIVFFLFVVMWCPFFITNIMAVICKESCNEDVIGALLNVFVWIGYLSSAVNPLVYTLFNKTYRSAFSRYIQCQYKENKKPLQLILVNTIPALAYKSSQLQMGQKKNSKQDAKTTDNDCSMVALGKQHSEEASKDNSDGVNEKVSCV
Chain of KiSS-1 receptor (Homo sapiens) (Q969F8 whole entry, looked up): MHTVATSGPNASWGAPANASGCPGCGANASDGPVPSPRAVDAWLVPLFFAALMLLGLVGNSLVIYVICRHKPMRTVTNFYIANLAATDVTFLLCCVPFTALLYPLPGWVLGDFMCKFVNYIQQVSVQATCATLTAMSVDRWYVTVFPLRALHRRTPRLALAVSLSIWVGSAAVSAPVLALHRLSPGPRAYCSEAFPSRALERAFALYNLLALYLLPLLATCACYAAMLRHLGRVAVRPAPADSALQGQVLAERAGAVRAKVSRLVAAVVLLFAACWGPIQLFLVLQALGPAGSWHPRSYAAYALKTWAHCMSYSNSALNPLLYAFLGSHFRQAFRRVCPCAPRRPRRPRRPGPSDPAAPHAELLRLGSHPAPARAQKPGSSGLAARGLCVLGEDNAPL
Chain of Muscarinic acetylcholine receptor M1 (Homo sapiens) (P11229 whole entry, looked up): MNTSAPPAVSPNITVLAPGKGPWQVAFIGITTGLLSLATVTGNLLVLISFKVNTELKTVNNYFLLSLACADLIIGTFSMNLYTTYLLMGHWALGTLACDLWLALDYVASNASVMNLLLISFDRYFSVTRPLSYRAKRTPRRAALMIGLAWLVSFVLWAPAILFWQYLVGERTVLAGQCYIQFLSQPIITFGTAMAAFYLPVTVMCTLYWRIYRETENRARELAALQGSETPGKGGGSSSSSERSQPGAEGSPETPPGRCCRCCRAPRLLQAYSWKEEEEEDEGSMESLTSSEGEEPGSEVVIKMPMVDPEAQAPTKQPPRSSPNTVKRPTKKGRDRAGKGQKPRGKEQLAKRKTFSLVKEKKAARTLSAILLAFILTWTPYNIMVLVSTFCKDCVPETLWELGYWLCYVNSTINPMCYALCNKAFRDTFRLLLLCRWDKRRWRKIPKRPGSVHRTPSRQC
Chain of Gonadotropin-releasing hormone receptor (Homo sapiens) (P30968 whole entry, looked up): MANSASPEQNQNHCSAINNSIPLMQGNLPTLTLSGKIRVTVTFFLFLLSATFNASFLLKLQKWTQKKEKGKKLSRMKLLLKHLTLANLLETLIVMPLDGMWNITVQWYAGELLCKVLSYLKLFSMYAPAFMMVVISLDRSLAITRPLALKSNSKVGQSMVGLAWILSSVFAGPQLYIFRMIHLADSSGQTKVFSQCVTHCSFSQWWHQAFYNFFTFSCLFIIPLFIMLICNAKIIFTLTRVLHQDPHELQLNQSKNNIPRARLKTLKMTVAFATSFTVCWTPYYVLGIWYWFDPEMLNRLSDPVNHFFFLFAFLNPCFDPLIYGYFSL
Chain of D(2) dopamine receptor (Homo sapiens) (P14416 whole entry, looked up): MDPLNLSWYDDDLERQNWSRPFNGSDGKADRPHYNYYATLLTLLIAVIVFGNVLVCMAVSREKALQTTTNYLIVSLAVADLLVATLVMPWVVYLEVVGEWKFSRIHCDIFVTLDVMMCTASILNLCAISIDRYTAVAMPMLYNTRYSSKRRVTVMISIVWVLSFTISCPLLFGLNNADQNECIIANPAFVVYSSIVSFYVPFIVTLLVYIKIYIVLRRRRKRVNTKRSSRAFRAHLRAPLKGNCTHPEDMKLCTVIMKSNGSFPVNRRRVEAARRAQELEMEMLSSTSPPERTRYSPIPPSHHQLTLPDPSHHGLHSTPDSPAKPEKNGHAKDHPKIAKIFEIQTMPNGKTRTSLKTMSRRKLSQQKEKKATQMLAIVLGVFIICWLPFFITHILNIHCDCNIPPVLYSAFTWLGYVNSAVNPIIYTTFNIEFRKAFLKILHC

C1=CCC(c2ccccc2)CC1 (stereo unspecified)
inactive: Potency [1] | Potency [2] | outcome [3] | Potency [4] | Potency [5] | Potency [6] | Potency [7] | Potency [8] | Potency [9] | Potency [10] | Potency [11] | Potency [12] | Potency [13] | Potency [14] | Potency [15] | Potency [16]

CC(N)CCCC(C)(C)O (stereo unspecified)
inactive: Potency [1] | Potency [2] | outcome [3] | Potency [4] | Potency [17] | Potency [5] | Potency [6] | Potency [7] | Potency [8] | Potency [9] | Potency [10] | Potency [11] | Potency [18] | Potency [12] | Potency [13] | Potency [14] | Potency [15] | Potency [16]

CCN(CCO)CCCC(C)Nc1ccnc2cc(Cl)ccc12 (stereo unspecified)
inactive: activity, positive = activation [1] -5.51% [at 8.39 µM] | activation [19] -0.232% [at 6.97 µM] | activation [3] -1.14% [at 5.23 µM] | activation [4] 9.14% [at 5.99 µM] | activation [17] 0.449% [at 5.99 µM] | activity change, negative = cytotoxicity [5] -18.4% [at 5.99 µM] | activity change, negative = cytotoxicity [6] -0.0605% [at 5.99 µM] | activity change, negative = cytotoxicity [7] 14.7% [at 5.99 µM] | activation [8] 0.694% [at 5.99 µM] | activation [12] 0.273% [at 8.39 µM] | activity change, negative = inhibition [13] -1.93% [at 8.39 µM] | activity change, negative = inhibition [14] 1.52% [at 8.39 µM] | activation [20] 0.519% [at 8.39 µM] | activation [15] 4.56% [at 8.39 µM]

COc1ccc(CN(CCN(C)C)c2ncccn2)cc1
inactive: Potency [1] | Potency [2] | outcome [3] | Potency [4] | Potency [17] | Potency [6] | Potency [8] | Potency [9] | Potency [10] | Potency [11] | Potency [18] | Potency [12] | Potency [13] | Potency [14] | Potency [15] | Potency [16]

CC(=O)[C@H]1CC[C@H]2[C@@H]3C=CC4=CC(=O)CC[C@@]4(C)[C@@H]3CC[C@]12C
inactive: Potency [1] | outcome [19] | outcome [3] | Potency [17] | Potency [5] | Potency [6] | Potency [7] | Potency [8] | Potency [9] | Potency [10] | Potency [18] | Potency [13] | Potency [14] | Potency [20] | Potency [15] | Potency [16]

N#Cc1ccc(CC(=O)c2cccc(C(F)(F)F)c2)cc1
inactive: Potency [1] | outcome [19] | outcome [3] | Potency [4] | Potency [17] | Potency [5] | Potency [6] | Potency [8] | Potency [9] | Potency [10] | Potency [11] | Potency [18] | Potency [12] | Potency [13] | Potency [14] | Potency [15] | Potency [16]

Cc1ccc2ccccc2n1
inactive: Potency [2] | outcome [19] | outcome [3] | Potency [4] | Potency [17] | Potency [5] | Potency [6] | Potency [7] | Potency [9] | Potency [10] | Potency [11] | Potency [18] | Potency [12] | Potency [13] | Potency [14] | Potency [20] | Potency [15] | Potency [16]

CCOC(=O)OC(C)OC1=C(C(=O)Nc2ccccn2)N(C)S(=O)(=O)c2ccccc21 (stereo unspecified)
inactive: Potency [1] | Potency [2] | outcome [3] | Potency [4] | Potency [17] | Potency [5] | Potency [6] | Potency [8] | Potency [12] | Potency [13] | Potency [14] | Potency [20] | Potency [15] | Potency [16]

CCCCCCC(O)CO (stereo unspecified)
inactive: Potency [1] | Potency [2] | outcome [19] | Potency [4] | Potency [17] | Potency [5] | Potency [6] | Potency [7] | Potency [8] | Potency [9] | Potency [10] | Potency [11] | Potency [18] | Potency [12] | Potency [13] | Potency [14] | Potency [15] | Potency [16]

C=COCCCCO
inactive: Potency [2] | outcome [19] | outcome [3] | Potency [4] | Potency [17] | Potency [5] | Potency [6] | Potency [8] | Potency [9] | Potency [10] | Potency [12] | Potency [13] | Potency [14] | Potency [20] | Potency [15] | Potency [16]

Nc1nc2c(ncn2CCC(CO)CO)c(=O)[nH]1
inactive: Potency [1] | Potency [2] | outcome [19] | Potency [4] | Potency [17] | Potency [5] | Potency [6] | Potency [7] | Potency [8] | Potency [12] | Potency [14] | Potency [20] | Potency [16]
